From PubChem BioAssay (NCI) come the findings set out here.

Among the test systems are NCI-H23 lung; NCI-H226 lung; NCI-H322M lung; HOP-62 NSCLC; NCI-H460 lung; NCI-H522 lung; A549/ATCC NSCLC; 786-0 renal; COLO 205 colon; DU-145 prostate; K-562 leukemia; MALME-3M melanoma; MDA-MB-231 breast; RXF 393 renal; SF-268 CNS; SF-295 CNS; SF-539 CNS; UACC-257 melanoma.
Assay in all cases: NCI-60 one-dose screen, 48 h (100 = growth as untreated, 0 = no growth, -100 = all killed)
Details in all cases: 10 µM unless noted

Compounds without any hit were thinned out: in the full panel of roughly 83,000, 20% have a hit.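 The test compound was applied at a single concentration to cells in 96-well plates for 48 hours, and percent growth was recorded.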 Values without a mark were called inactive. Activity calls are given as the source filed them. How the source made its calls: active means growth percent below 10; inactive means the rest.

As for `O=c1c2cc(Cl)ccc2oc2ccc(OCCCCCN3CCCCCC3)cc12`, the growth with NCI-H23 lung was 87.5%; in the test on NCI-H226 lung, 90.1%; with NCI-H322M lung it was 89.6%; in the test with HOP-62 NSCLC, 79.7%; in the test on NCI-H460 lung, 63%; in the test with NCI-H522 lung it was 80.2%. In addition, the growth was 61.2% with A549/ATCC NSCLC; 70.2% in the test with 786-0 renal; 76.7% with COLO 205 colon; 91.9% in the test with DU-145 prostate; 34.6% with K-562 leukemia; 114% in the test with MALME-3M melanoma. Moreover, the growth was 84.4% with MDA-MB-231 breast; 84.4% in the test with RXF 393 renal; 87.4% in the test with SF-268 CNS; 97.5% in the test on SF-295 CNS; 94.1% in the test with SF-539 CNS; 83.7% with UACC-257 melanoma.
In the case of `CC(C)CCSc1nc(-c2ccc(F)cc2)c(C#N)c(N2CCN(C)CC2)n1`, the growth was 91.5% in the test on NCI-H23 lung; 96.8% in the test with NCI-H226 lung; 87.8% in the test with NCI-H322M lung; 85.2% in the test with HOP-62 NSCLC; 88.8% in the test with NCI-H460 lung; 59% with NCI-H522 lung. In addition, the growth is 65% with A549/ATCC NSCLC; 65.6% with 786-0 renal; 84.6% in the test on COLO 205 colon; 94.4% in the test on DU-145 prostate; 62.7% with K-562 leukemia; 97.4% with MALME-3M melanoma. In addition, the growth is 53.3% in the test with MDA-MB-231 breast; 78.8% with RXF 393 renal; 83% with SF-268 CNS; 101% with SF-295 CNS; 93.1% with SF-539 CNS; 64.1% with UACC-257 melanoma.
`Cn1cnc([N+](=O)[O-])c1S(=O)(=O)Oc1ccccc1`: the growth in the test on NCI-H23 lung is 101%; with NCI-H226 lung, 91.6%; in the test with NCI-H322M lung, 109%; in the test on HOP-62 NSCLC, 96.1%; with NCI-H460 lung it was 105%; in the test with NCI-H522 lung, -75.7% (active). Besides, the growth with A549/ATCC NSCLC was 106%; in the test on 786-0 renal it was 95.2%; in the test with COLO 205 colon, -16.9% (active); with DU-145 prostate it was 70.4%; in the test on K-562 leukemia, 31.8%; with MALME-3M melanoma, -60.9% (active). For the same compound, the growth with MDA-MB-231 breast was 99.4%; in the test with RXF 393 renal it was 74.1%; in the test on SF-268 CNS, 101%; with SF-295 CNS, 110%; in the test on SF-539 CNS, 93.8%; in the test with UACC-257 melanoma, 90.9%.
Turning to `O=C(Nc1ccccc1)c1cc2ccccc2s1`, the growth with NCI-H23 lung is 74.8%; with NCI-H226 lung it was 88.4%; with NCI-H322M lung it was 75.6%; in the test on HOP-62 NSCLC, 94.5%; in the test on NCI-H460 lung it was 39.7%; with NCI-H522 lung, 82.4%. Further, the growth in the test on A549/ATCC NSCLC was 69.4%; in the test with 786-0 renal, 92.8%; in the test on COLO 205 colon, 95.1%; with DU-145 prostate it was 103%; in the test with K-562 leukemia, 87.1%; with MALME-3M melanoma it was 108%. Also, the growth is 78.2% in the test on MDA-MB-231 breast; 110% with RXF 393 renal; 95.6% in the test with SF-268 CNS; 96.8% in the test with SF-295 CNS; 110% with SF-539 CNS; 95.1% with UACC-257 melanoma.
Take `Clc1ccc(Cl)c(N=Cc2ccc3c(c2)OCO3)c1`: the growth with NCI-H23 lung is 99.2%; in the test on NCI-H226 lung, 103%; in the test on NCI-H322M lung, 108%; with HOP-62 NSCLC, 101%; with NCI-H460 lung, 116%; in the test on NCI-H522 lung it was 88.7%. In addition, the growth in the test with A549/ATCC NSCLC was 96.9%; in the test on 786-0 renal it was 110%; in the test with COLO 205 colon, 109%; with DU-145 prostate it was 120%; in the test on K-562 leukemia it was 103%; in the test on MALME-3M melanoma it was 111%. Further, the growth with MDA-MB-231 breast is 124%; in the test on RXF 393 renal, 111%; in the test with SF-268 CNS, 105%; in the test on SF-295 CNS, 106%; in the test on SF-539 CNS, 116%; with UACC-257 melanoma, 103%.
In the case of `O=C1CCCN1C1CCN2CCCc3cccc1c32` (configuration not stated), the growth in the test on NCI-H23 lung is 105%; in the test on NCI-H226 lung it was 111%; in the test with NCI-H322M lung, 114%; in the test on HOP-62 NSCLC, 97%; in the test with NCI-H460 lung it was 110%; in the test with NCI-H522 lung, 84.2%. Besides, the growth in the test on A549/ATCC NSCLC was 107%; with 786-0 renal, 101%; with COLO 205 colon it was 110%; in the test with DU-145 prostate, 119%; in the test on K-562 leukemia, 109%; in the test on MALME-3M melanoma, 94.2%. Moreover, the growth with MDA-MB-231 breast was 101%; with RXF 393 renal, 128%; in the test on SF-268 CNS, 112%; in the test on SF-295 CNS, 110%; with SF-539 CNS, 101%; in the test on UACC-257 melanoma, 111%.
In the case of `COc1cc(-c2nn(C(=O)NCCN3CCN(C)CC3)cc2-c2ccncc2)ccc1Cl`, the growth is 90.5% in the test with NCI-H23 lung; 27.1% with NCI-H226 lung; 106% in the test with NCI-H322M lung; 41.6% in the test on HOP-62 NSCLC; 93.5% with NCI-H460 lung; 75.3% in the test with NCI-H522 lung. Further, the growth in the test with A549/ATCC NSCLC is 57%; in the test with 786-0 renal, 59.3%; in the test with COLO 205 colon, 50.9%; in the test on DU-145 prostate it was 87.2%; with K-562 leukemia it was 83.9%; in the test with MALME-3M melanoma, 77.8%. Also, the growth is 70.5% in the test on MDA-MB-231 breast; 42.3% in the test on RXF 393 renal; 46.2% with SF-268 CNS; 88.2% in the test on SF-295 CNS; 63.6% in the test with SF-539 CNS; 86.2% in the test with UACC-257 melanoma.
Regarding `CCNCCCn1c2c(c3ccc(Cl)cc3c1=O)C(=O)c1cc(OC)cnc1-2`, the growth was 28.8% in the test with NCI-H23 lung; -6.31% (active) in the test with NCI-H226 lung; 45% with NCI-H322M lung; -18.8% (active) in the test on HOP-62 NSCLC; -69.9% (active) in the test with NCI-H460 lung; -10.2% (active) in the test on NCI-H522 lung. The growth is 25.7% with A549/ATCC NSCLC; -95.4% (active) in the test on 786-0 renal; 8.78% (active) with COLO 205 colon; -97.4% (active) in the test with DU-145 prostate; -84.2% (active) in the test on K-562 leukemia; 74.2% in the test with MALME-3M melanoma. Further, the growth in the test on MDA-MB-231 breast is -72.6% (active); in the test with RXF 393 renal it was 8.86% (active); in the test with SF-268 CNS, -66% (active); in the test with SF-295 CNS, 15.5%; with SF-539 CNS, 12%; in the test on UACC-257 melanoma, 65.9%.
`Clc1cccc(CNc2c3ccccc3nc3ccccc23)c1`: the growth in the test on NCI-H23 lung was 32%; in the test on NCI-H226 lung it was 48%; in the test with NCI-H322M lung, 31.3%; in the test on HOP-62 NSCLC it was 45.5%; in the test on NCI-H460 lung, 14.2%; with NCI-H522 lung, 41.7%. Moreover, the growth is 27.9% in the test with A549/ATCC NSCLC; 25.2% with 786-0 renal; 0.537% (active) in the test on COLO 205 colon; 31.6% with DU-145 prostate; 5.03% (active) in the test on K-562 leukemia; 45% in the test with MALME-3M melanoma. Also, the growth with MDA-MB-231 breast is 29.4%; in the test on RXF 393 renal it was 19%; in the test on SF-268 CNS, 60.6%; with SF-295 CNS, 20.8%; in the test on SF-539 CNS, 9.28% (active); with UACC-257 melanoma, 45.4%.
